# Source: PubChem BioAssay
# Values joined by “and” are separate entries in the source; they are usually repeats but may differ in a detail not shown here. Identical values can stand only once. Where a structure was tested more than once in an assay, its records may differ in their call. Active and inactive are the calls of the source.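 Rule for the calls, unless noted: active = thallium flux through the channel raised or lowered by more than 3 SD from vehicle-only wells, actives on both sides; inactive = the rest.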
# Experiments:
# [1] = polyglutamine-triggered caspase-3 activation inhibitors, cell-based (AID 1583); conditions: polyglutamine-induced caspase-3 activation, cell assay; stronger effect = higher value;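 tested at 10 µM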
# [2] = suppressors of polyQ aggregation in yeast, 75Q-TubU reporter (AID 1593); conditions: Yeast 75Q polyglutamine aggregation reporter
# [3] = inhibitors of mitochondrial cytochrome c release, biochemical, purified mitochondria (AID 1603); conditions: stronger effect = lower value;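 note: mouse liver mitochondria challenged with calcium chloride; signal normalized to the plate average as 100%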
# [4] = inhibitors of polyQ protein aggregation (AID 1604); conditions: polyglutamine-induced protein aggregation inhibition assay; stronger effect = higher value; tested at 2.5 µM
# [5] = enhancers of glutamate uptake in motor neurons, MN-1 cell line (AID 1612); conditions: MN-1 motor neuron cells, stronger effect = higher value;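 note: tested at 1 µM final; 0% = mean of DMSO vehicle wells on each plate; positive means more glutamate uptake than control and negative means less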
# [6] = Cy5 fluorescence interference with SSB-bound oligo, artefact control for HCV NS3 helicase inhibitor project, biochemical, NIH Clinical Collection, E. coli SSB (AID 743268; call rule not given here)
# [7] = tested on: Hepatitis C virus NS3 helicase; experiment: HCV NS3 helicase inhibitors, primary screen, biochemical, fluorescence polarization, NIH Clinical Collection (AID 743270; call rule not given here); conditions: NS3 helicase binding to Cy5-dT15 DNA, stronger effect = higher value, concentration not given here
# [8] = target: Single-stranded DNA-binding protein (Escherichia coli (strain K12)) (UniProt P0AGE0); experiment: E. coli SSB displacement from DNA, counter-screen for HCV NS3 helicase inhibitor project, biochemical, fluorescence polarization, NIH Clinical Collection (AID 743271; in the data active = inhibition above about 28%); conditions: stronger effect = higher value, concentration not given here
# [9] = fluorescence interference in NS3h assay format, artefact control for HCV NS3 helicase inhibitor project, biochemical, NIH Clinical Collection (AID 743272; call rule not given here;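 note: HCV NS3 helicase with a Cy5 labelled single stranded DNA probe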); conditions: fluorescence interference counterscreen, stronger effect = lower value
# [10] = viability rescue of complex I mutant cybrids, primary screen, cell-based, galactose medium, ATP luminescence (AID 1645843;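 active = z-score of at least 1.8 in each of two replicates, scored against plate mean and spread of sample wells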;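 note: positive z means more ATP and so rescue of galactose-driven cybrid death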); conditions: complex I mutant cybrid cells, 72 h, stronger effect = higher value
# F380Y/beta4 = experiment: modulators of BK channel variants, profiling panel, selectivity assay, cell-based, U2OS BacMam, thallium flux, beta subunits (AID 1259406); conditions: at 30 µM;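 note: initial slope of Thallos dye fluorescence rise after thallium is added; log ratio against the mean of 0.3% DMSO vehicle wells on the same plate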
# [11] = target: Calcium-activated potassium channel subunit alpha-1 (Homo sapiens) + Leucine-rich repeat-containing protein 26 (Homo sapiens) (UniProt Q12791+Q2I0M4); experiment: as above; conditions: F380Y/Slo1WT/gamma1, at 30 µM
# Calcium-activated potassium channel subunit alpha-1 (Homo sapiens) + Leucine-rich repeat-containing protein 26 (Homo sapiens), sequence (Q2I0M4 whole entry, looked up, one chain of several): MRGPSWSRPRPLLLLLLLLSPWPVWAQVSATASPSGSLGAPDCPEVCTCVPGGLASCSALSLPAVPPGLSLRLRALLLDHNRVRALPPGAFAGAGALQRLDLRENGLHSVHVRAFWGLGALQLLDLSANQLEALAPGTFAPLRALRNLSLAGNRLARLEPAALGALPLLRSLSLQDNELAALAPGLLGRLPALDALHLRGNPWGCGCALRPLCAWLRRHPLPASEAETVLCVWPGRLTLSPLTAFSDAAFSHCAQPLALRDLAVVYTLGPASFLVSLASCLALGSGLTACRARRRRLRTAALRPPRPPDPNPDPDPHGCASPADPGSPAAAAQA
# R275C = experiment: as above; conditions: at 30 µM
# R275C/beta1 = experiment: as above; conditions: at 30 µM
# R275C/beta2Delta = experiment: as above; conditions: at 30 µM
# R275C/beta4 = experiment: as above; conditions: at 30 µM
# R275C/Slo1WT/beta2 = experiment: as above; conditions: at 30 µM
# [12] = LFS_MB_P medulloblastoma growth inhibition, cell-based, chromothripsis tumors, cisplatin or BGB combos (AID 1671449; in the data active = inhibition above about 80%;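 note: cells exposed for 96 hours; 0% = vehicle DMSO and 100% = killing by high DMSO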); conditions: LFS_MB_P medulloblastoma cells
# [13] = HDN33 neuroblastoma growth inhibition, cell-based, chromothripsis tumors, cisplatin or BGB combos (AID 1671450; in the data active = inhibition above about 80%;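 note: cells exposed to compound for four days; 0% = vehicle DMSO and 100% = cell killing by high DMSO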); conditions: HDN33 neuroblastoma cells, stronger effect = higher value
# [14] = HTB85 osteosarcoma cell growth inhibition, synergistic combos for chromothripsis tumors, BGB or cisplatin IC20 combos (AID 1671453; in the data active = inhibition above about 80%;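 note: cells exposed for 96 hours before readout; 0% = vehicle DMSO and 100% = high DMSO killing control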); conditions: HTB85 osteosarcoma cells, drug combinations, stronger effect = higher value
# [15] = at 0.5 µM, stronger effect = higher value
# [16] = measured here: combination with BGB IC20, at 0.005 µM
# [17] = measured here: combination with BGB IC40, at 0.005 µM
# [18] = measured here: combination with BGB IC40, at 0.05 µM
# [19] = measured here: combination with cisplatin, at 0.5 µM, stronger effect = higher value
# [20] = measured here: combination with cisplatin, at 5 µM, stronger effect = higher value
# [21] = measured here: with BGB IC20 combination, at 0.5 µM
# [22] = measured here: with cisplatin IC20 combination, at 0.5 µM
# [23] = measured here: with BGB IC20, at 0.5 µM
# [24] = measured here: with BGB IC20, at 5 µM
# [25] = measured here: with cisplatin IC20, at 0.5 µM
# [26] = measured here: with cisplatin IC20, at 5 µM
smiles,measurement,setting,value
COc1ccccc1OCC(O)COC(N)=O (centres undefined),inhibition,[1],-7.05%
same,score,[2],1.41
same,cytochrome c release ratio,[3],0.96
same,inhibition of aggregation,[4],88.8%
same,glutamate uptake change,[5],-5.42%
same,fluorescence ratio,[6],1 (inactive)
same,inhibition,[7],-1.36% (inactive)
same,inhibition,[8],-1.24% (inactive)
same,fluorescence ratio,[9],1 (inactive)
same,z-score,[10],0.945 (inactive)
same,log fold change Tl+ flux,F380Y/beta4,0.0136 (inactive)
same,log fold change Tl+ flux,[11],0.0335 (inactive)
same,log fold change Tl+ flux,R275C,0.00553 (inactive)
same,log fold change Tl+ flux,R275C/beta1,-0.013 (inactive)
same,log fold change Tl+ flux,R275C/beta2Delta,-0.018 (inactive)
same,log fold change Tl+ flux,R275C/beta4,0.0404 (inactive)
same,log fold change Tl+ flux,R275C/Slo1WT/beta2,0.0176 (inactive)
CCn1cc(C(=O)O)c(=O)c2cc(F)c(N3CCN(C)CC3)cc21,z-score,[10],0.7 (inactive) and 0.275 (inactive)
same,inhibition,[12]; [15],-3.22% (inactive) and -29% (inactive)
same,inhibition,[12]; [16],13.2% and 24%
same,inhibition,[12]; [17],-32.6% and 8.85%
same,inhibition,[12]; [18],12.2% and 6.61%
same,inhibition,[12]; [19],-21.7% and -50.8%
same,inhibition,[12]; [20],-2.03% and -14%
same,inhibition,"[13]; BGB combo, at 5 µM",-18.6% and 9.99%
same,inhibition,[13]; at 0.5 µM,-25.3% (inactive) and 3.48% (inactive)
same,inhibition,"[13]; cisplatin combo, at 5 µM",-42% and 24.3%
same,inhibition,[13]; [21],-16.6% and 0.157%
same,inhibition,[13]; [22],-28.5% and 3.55%
same,inhibition,"[13]; single agent, at 5 µM",-19.9% and 6.42%
same,inhibition,[14]; at 0.5 µM,-24.6% (inactive) and 0.8% (inactive)
same,inhibition,[14]; [23],-39.2% and 13.3%
same,inhibition,[14]; [24],-22.1% and 10.1%
same,inhibition,[14]; [25],-19.7% and -20.6%
same,inhibition,[14]; [26],-28.4% and -20.4%
same,inhibition,"[14]; single agent, at 5 µM",-27.1% and 2.1%
same,log fold change Tl+ flux,F380Y/beta4,0.0266 (inactive)
same,log fold change Tl+ flux,[11],-0.0628 (inactive)
same,log fold change Tl+ flux,R275C,-0.0565 (inactive)
same,log fold change Tl+ flux,R275C/beta1,0.0145 (inactive)
same,log fold change Tl+ flux,R275C/beta2Delta,-0.0279 (inactive)
same,log fold change Tl+ flux,R275C/beta4,0.00214 (inactive)
same,log fold change Tl+ flux,R275C/Slo1WT/beta2,0.067 (inactive)
Cc1ccc(C)c(OCCCC(C)(C)C(=O)O)c1,inhibition,[1],5.02%
same,score,[2],-0.33
same,cytochrome c release ratio,[3],0.86
same,inhibition of aggregation,[4],39.4%
same,glutamate uptake change,[5],0.82%
same,fluorescence ratio,[6],1.06 (inactive)
same,inhibition,[7],0.45% (inactive)
same,inhibition,[8],1.05% (inactive)
same,fluorescence ratio,[9],0.96 (inactive)
same,z-score,[10],0.125 (inactive) and 0.18 (inactive)
same,log fold change Tl+ flux,F380Y/beta4,0.0166 (inactive)
same,log fold change Tl+ flux,[11],0.0687 (inactive)
same,log fold change Tl+ flux,R275C,0.0109 (inactive)
same,log fold change Tl+ flux,R275C/beta1,0.0657 (inactive)
same,log fold change Tl+ flux,R275C/beta2Delta,0.0312 (inactive)
same,log fold change Tl+ flux,R275C/beta4,-0.0122 (inactive)
same,log fold change Tl+ flux,R275C/Slo1WT/beta2,0.088 (inactive)
O=S(=O)(O)CCS,inhibition,[1],-57.1%
same,score,[2],1.3
same,cytochrome c release ratio,[3],0.92
same,inhibition of aggregation,[4],75%
same,glutamate uptake change,[5],-0.24%
same,fluorescence ratio,[6],0.73 (active)
same,inhibition,[7],-2.27% (inactive)
same,inhibition,[8],-2.76% (inactive)
same,fluorescence ratio,[9],1 (inactive)
same,z-score,[10],0.905 (inactive)
same,log fold change Tl+ flux,F380Y/beta4,0.00454 (inactive)
same,log fold change Tl+ flux,[11],0.0089 (inactive)
same,log fold change Tl+ flux,R275C,0.029 (inactive)
same,log fold change Tl+ flux,R275C/beta1,-0.0746 (inactive)
same,log fold change Tl+ flux,R275C/beta2Delta,-0.00238 (inactive)
same,log fold change Tl+ flux,R275C/beta4,0.0195 (inactive)
same,log fold change Tl+ flux,R275C/Slo1WT/beta2,0.0106 (inactive)
CC(C)(C)NCC(O)COc1cccc2c1C[C@H](O)[C@H](O)C2 (some centres undefined),inhibition,[1],27.5%
same,score,[2],1.45
same,cytochrome c release ratio,[3],0.46
same,inhibition of aggregation,[4],78.2%
same,glutamate uptake change,[5],-4.44%
same,fluorescence ratio,[6],0.99 (inactive)
same,inhibition,[7],-1.36% (inactive)
same,inhibition,[8],0.29% (inactive)
same,fluorescence ratio,[9],0.9 (inactive)
same,z-score,[10],0.01 (inactive)
same,log fold change Tl+ flux,F380Y/beta4,0.0116 (inactive)
same,log fold change Tl+ flux,[11],0.00167 (inactive)
same,log fold change Tl+ flux,R275C,-0.00576 (inactive)
same,log fold change Tl+ flux,R275C/beta1,-0.0239 (inactive)
same,log fold change Tl+ flux,R275C/beta2Delta,0.0276 (inactive)
same,log fold change Tl+ flux,R275C/beta4,-0.0328 (inactive)
same,log fold change Tl+ flux,R275C/Slo1WT/beta2,0.00485 (inactive)
N[C@@H](C(=O)N[C@@H]1C(=O)N2C(C(=O)O)=C(Cl)CS[C@H]12)c1ccccc1,fluorescence ratio,[6],0.95 (inactive)
same,inhibition,[7],-4.59% (inactive)
same,inhibition,[8],1.97% (inactive)
same,fluorescence ratio,[9],0.91 (inactive)
same,log fold change Tl+ flux,F380Y/beta4,-0.0331 (inactive)
same,log fold change Tl+ flux,[11],-0.07 (inactive)
same,log fold change Tl+ flux,R275C,0.0278 (inactive)
same,log fold change Tl+ flux,R275C/beta1,0.0103 (inactive)
same,log fold change Tl+ flux,R275C/beta2Delta,0.0124 (inactive)
same,log fold change Tl+ flux,R275C/beta4,-0.0176 (inactive)
same,log fold change Tl+ flux,R275C/Slo1WT/beta2,-0.0279 (inactive)
c1ccc2[nH]c(-c3cscn3)nc2c1,inhibition,[1],-3.31%
same,score,[2],0.53
same,cytochrome c release ratio,[3],1.13
same,inhibition of aggregation,[4],30.1%
same,glutamate uptake change,[5],-14%
same,fluorescence ratio,[6],1.06 (inactive)
same,inhibition,[7],0.45% (inactive)
same,inhibition,[8],-0.48% (inactive)
same,fluorescence ratio,[9],0.97 (inactive)
same,z-score,[10],0.46 (inactive)
same,log fold change Tl+ flux,F380Y/beta4,0.0538 (inactive)
same,log fold change Tl+ flux,[11],0.048 (inactive)
same,log fold change Tl+ flux,R275C,0.0284 (inactive)
same,log fold change Tl+ flux,R275C/beta1,-0.0377 (inactive)
same,log fold change Tl+ flux,R275C/beta2Delta,-0.0148 (inactive)
same,log fold change Tl+ flux,R275C/beta4,-0.00629 (inactive)
same,log fold change Tl+ flux,R275C/Slo1WT/beta2,0.0186 (inactive)
Cc1ccc(-c2cc(C(F)(F)F)nn2-c2ccc(S(N)(=O)=O)cc2)cc1,inhibition,[1],23.5%
same,score,[2],-0.03
same,cytochrome c release ratio,[3],4.42
same,inhibition of aggregation,[4],77%
same,glutamate uptake change,[5],-10.9%
same,fluorescence ratio,[6],1.06 (inactive)
same,inhibition,[7],-14.1% (inactive)
same,inhibition,[8],-0.48% (inactive)
same,fluorescence ratio,[9],1.02 (inactive)
same,z-score,[10],2.48 (active) and 1.33 (inactive) and 1.65 (inactive)
same,log fold change Tl+ flux,F380Y/beta4,0.0167 (inactive)
same,log fold change Tl+ flux,[11],-0.0327 (inactive)
same,log fold change Tl+ flux,R275C,-0.00943 (inactive)
same,log fold change Tl+ flux,R275C/beta1,0.012 (inactive)
same,log fold change Tl+ flux,R275C/beta2Delta,-0.0274 (inactive)
same,log fold change Tl+ flux,R275C/beta4,-0.00588 (inactive)
same,log fold change Tl+ flux,R275C/Slo1WT/beta2,-0.0385 (inactive)
Cn1cnc([N+](=O)[O-])c1Sc1ncnc2nc[nH]c12,inhibition,[1],18.4%
same,score,[2],0.86
same,cytochrome c release ratio,[3],0.54
same,inhibition of aggregation,[4],83.1%
same,glutamate uptake change,[5],-23.5%
same,fluorescence ratio,[6],1.03 (inactive)
same,inhibition,[7],-3.18% (inactive)
same,inhibition,[8],-2.76% (inactive)
same,fluorescence ratio,[9],0.99 (inactive)
same,z-score,[10],-0.21 (inactive) and -1.11 (inactive)
same,inhibition,[12]; [15],-24.5% (inactive) and -18.6% (inactive)
same,inhibition,[12]; [16],-29.8% and -1.49%
same,inhibition,[12]; [17],-7.88% and -5.24%
same,inhibition,[12]; [18],-1.05% and 8.34%
same,inhibition,[12]; [19],-41.8% and -13.7%
same,inhibition,[12]; [20],-15% and -14.9%
same,inhibition,"[13]; BGB combo, at 5 µM",27% and -4.71%
same,inhibition,[13]; at 0.5 µM,9.11% (inactive) and 3.47% (inactive)
same,inhibition,"[13]; cisplatin combo, at 5 µM",18.8% and 16.9%
same,inhibition,[13]; [21],3.66% and -16.5%
same,inhibition,[13]; [22],5.32% and -7.32%
same,inhibition,"[13]; single agent, at 5 µM",55.4% and 48.5%
same,inhibition,[14]; at 0.5 µM,-24.4% (inactive) and -11% (inactive)
same,inhibition,[14]; [23],-62.4% and -24%
same,inhibition,[14]; [24],-10.9% and -18.4%
same,inhibition,[14]; [25],-12.7% and 1.06%
same,inhibition,[14]; [26],8.32% and 19.5%
same,inhibition,"[14]; single agent, at 5 µM",11% and -0.274%
same,log fold change Tl+ flux,F380Y/beta4,-0.00991 (inactive)
same,log fold change Tl+ flux,[11],-4.3e-05 (inactive)
same,log fold change Tl+ flux,R275C,-0.0406 (inactive)
same,log fold change Tl+ flux,R275C/beta1,0.0023 (inactive)
same,log fold change Tl+ flux,R275C/beta2Delta,-0.053 (inactive)
same,log fold change Tl+ flux,R275C/beta4,-0.0246 (inactive)
same,log fold change Tl+ flux,R275C/Slo1WT/beta2,0.0598 (inactive)
